About 83,000 compounds went through this panel and 20% of them were active in at least one assay; those are over-represented in the sample as a whole.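 Note: values are percent growth. 100 is the growth of untreated cells, values between 100 and 0 indicate rising inhibition; between -100 and 0 indicates cell death.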 A number with no mark means an inactive call. Calls of active or inactive are those of the source. How the source made its calls: active means growth percent below 10; inactive means the rest.

Data on 27 compounds can be found in PubChem BioAssay (NCI).

Holding throughout (experiment): NCI-60 one-dose screen, 48 h (100 = growth as untreated, 0 = no growth, -100 = all killed)
Common to all, as to settings: 10 µM unless noted

Assay [1] deals with NCI-H23 lung.
In assay [2] the test system is NCI-H226 lung.
Assay [3] concerns NCI-H322M lung.
Assay [4] deals with HOP-62 NSCLC.
In assay [5] the test system is NCI-H460 lung.
Assay [6] relates to HOP-92 NSCLC.
Assay [7] deals with NCI-H522 lung.
Assay [8] deals with A549/ATCC NSCLC.
Assay [9] deals with 786-0 renal.
For assay [10], the system named is COLO 205 colon.

Consider `Cn1nc(CC#N)c2c(=N)n(N)cnc21`, for which the growth in assay [1] was 104%; in [2], 108%; in [3], 118%; in assay [4], 101%; in assay [5] it was 102%; in assay [6] it was 98.8%. In addition, the growth was 110% in [7], 113% in [8], 123% in assay [9] and 105% in assay [10].

As to `C=C1C(=O)O[C@H]2[C@H]1CC/C(CNC(=O)c1cccc3ccccc13)=C\CC[C@@]1(C)O[C@@H]21`, the growth is 70.1% in assay [1]; 78% in assay [2]; 90.5% in [3]; 93.1% in assay [4]; 78.6% in assay [5]; -11% (active) in assay [6]. Besides, the growth in [7] was -46.7% (active); in assay [8], 76.9%; in assay [9] it was 32.2%; in [10], 28.5%.

As for `CC1(C)CC(=O)C2=C(C1)N(c1ccc(F)cc1F)C(N)=C(C#N)C2c1cc(Br)ccc1F` (stereo not given), the growth in assay [1] was 86.7%; in assay [2], 103%; in assay [3], 95.4%; in assay [4] it was 89.9%; in [5], 95%; in assay [6] it was 119%. Besides, the growth in [7] was 80.7%; in assay [8] it was 79.3%; in [9], 98.6%; in [10], 118%.

With `CCC(CC)NCC(C)(C)O`, the growth was 97.7% in [1]; 109% in [2]; 94% in assay [3]; 119% in [4]; 103% in [5]; 105% in assay [6]. Besides, the growth was 105% in [7], 102% in assay [8], 107% in assay [9] and 120% in [10].

Take `O=C(c1nc2ccccc2[nH]1)C1C(c2ccc(Cl)cc2)C2CC3CCCC[C@H]3N2[C@@]12C(=O)Nc1cc(Cl)ccc12` (stereo not given in full): the growth in assay [1] was 58.6%; in assay [2], 58.8%; in [3] it was 62.2%; in [4], 68.7%; in assay [5], 23.1%; in [6] it was 46.3%. Moreover, the growth in assay [7] is 56.4%; in assay [8] it was 35.2%; in [9] it was 48.4%; in [10] it was 29.8%.

Consider `COc1cc(C2C3CC4CCCC[C@H]4N3[C@@]3(C(=O)Nc4cc(Cl)ccc43)C2C(=O)c2nc3ccccc3[nH]2)cc(OC)c1OC` (stereo not given in full), for which the growth in assay [1] was 75.1%; in assay [2] it was 76.1%; in [3], 88.3%; in [4], 90.1%; in assay [5], 42%; in assay [6] it was 64.2%. Besides, the growth in [7] is 68.2%; in assay [8] it was 43.3%; in [9], 67%; in assay [10] it was 59.7%.

Take `CCN(c1ccccc1)S(=O)(=O)c1cc([N+](=O)[O-])ccc1Cl`: the growth was 80.2% in assay [1]; 36.4% in [2]; 73.3% in [3]; 105% in [4]; 106% in assay [5]; 49.9% in [6]. Moreover, the growth in assay [7] was 23.7%; in [8] it was 102%; in [9], 97.4%; in [10] it was 129%.

As for `O=C1c2ccc3c4c(ccc(c24)C(=O)N1CCCNCc1ccccc1F)C(=O)N(CCCNCc1ccccc1F)C3=O`, the growth in [1] was -53% (active); in assay [2] it was -51.9% (active); in assay [3] it was -83.5% (active); in assay [4], -29.7% (active); in [5] it was -55.2% (active); in assay [6], -14.2% (active). Also, the growth was -92.5% (active) in assay [7], -91.2% (active) in assay [8], -40.1% (active) in assay [9] and -46% (active) in assay [10].

With `COc1ccc(N2CCN(c3ccc(NC4=C(Cl)C(=O)c5ncccc5C4=O)cc3)CC2)cc1`, the growth was 26.2% in assay [1]; 52.8% in assay [2]; 46.9% in assay [3]; 56.2% in [4]; 17.6% in assay [5]; 85.8% in assay [6]. Moreover, the growth was 43.8% in [7], 36.1% in assay [8], 80.1% in assay [9] and 43% in [10].

`O=C(CSc1nc2ccccc2[nH]1)NCc1ccccc1`: the growth in assay [1] was 100%; in assay [2], 95.9%; in assay [3], 97.4%; in assay [4], 88.5%; in assay [5] it was 103%; in [6], 105%. The growth in assay [7] was 98.3%; in assay [8], 100%; in assay [9], 102%; in [10], 111%.

Regarding `O=C(N/N=C/c1ccc(Oc2ccccc2)cc1)c1cnn2c1NC(c1ccccc1)C2` (stereo not given), the growth in [1] is 61.2%; in [2] it was 89.2%; in [3], 32.2%; in assay [4], 33.6%; in assay [5] it was 1.16% (active); in assay [6], 74.2%. Besides, the growth in assay [7] is 51.3%; in assay [8], 8.65% (active); in [9] it was 41%; in assay [10], 51.6%.

`NC1=NN=C(N)C1=Cc1cc2ccccc2n2nnnc12`: the growth was 99% in assay [1]; 100% in assay [2]; 105% in assay [3]; 96.8% in assay [4]; 105% in assay [5]; 87.4% in assay [6]. The growth in assay [7] is 95%; in assay [8] it was 103%; in [9], 93.9%; in assay [10], 99.7%.

Turning to `COc1ccc(/C=C(\C#N)n2nc3cccc(F)c3n2)cc1`, the growth in assay [1] is 101%; in [2], 96.9%; in assay [3], 98.6%; in [4], 105%; in assay [5], 106%; in [6] it was 96.1%. Further, the growth in [7] was 93%; in assay [8], 98.1%; in assay [9], 96.6%; in assay [10], 115%.

Regarding `O=C1C=CC(=O)N1c1cccc(Cl)c1`, the growth in assay [1] is 103%; in assay [2] it was 107%; in assay [3], 121%; in assay [4], 101%; in assay [5], 111%; in assay [6], 76%. The growth in assay [7] is 69.9%; in assay [8], 93%; in assay [9] it was 105%; in assay [10], -6.46% (active).

As for `Cn1ccnc1C(=O)/C=C/c1ccc(CC(=O)NC2CCCCC2)cc1`, the growth was 61.9% in assay [1]; 92.8% in assay [2]; 61% in assay [3]; 56% in assay [4]; 26% in [5]; 75% in assay [6]. Further, the growth in assay [7] is 52.1%; in assay [8], 64.1%; in assay [9], 71.3%; in [10] it was 67.9%.

`C=C1C(=O)O[C@H]2[C@H]1CC/C(COC(=O)NCC(C)c1ccc(CC(C)C)cc1)=C\CC[C@@]1(C)O[C@@H]21` (stereo not given in full): the growth in assay [1] was 30.7%; in assay [2] it was 61.4%; in assay [3], 87%; in assay [4], 82.2%; in assay [5], 19.7%; in [6], -33.3% (active). For the same compound, the growth in [7] was -64.1% (active); in assay [8] it was 73%; in assay [9], -87.7% (active); in [10], -50.3% (active).

On to `COc1ccc(-c2nc([C@@H](C)Sc3nc(N)cc(N)n3)c(C)s2)cc1OCCN1CCOCC1`, for which the growth in assay [1] was 103%; in assay [2] it was 95.7%; in assay [3], 109%; in assay [4], 94.5%; in assay [5], 110%; in assay [6], 95.3%. Moreover, the growth in assay [7] is 87%; in assay [8], 96.2%; in assay [9], 104%; in assay [10], 116%.

In the case of `CCOC(=O)C1=C(C)NC(SCc2cc(=O)oc3ccc(F)cc23)=N[C@@H]1c1cccc2ccccc12`, the growth in assay [1] is 94.3%; in [2], 103%; in assay [3] it was 102%; in assay [4], 90.8%; in [5], 105%; in [6] it was 86.7%. The growth in assay [7] was 84.8%; in [8], 98.9%; in assay [9] it was 93.4%; in assay [10], 108%.

With `COc1ccc(/C=C/c2nc(Nc3ccc(S(=O)(=O)Nc4cc(C)on4)cc3)c3ccccc3n2)cc1`, the growth in assay [1] was 81.3%; in [2], 65.9%; in [3], 37.3%; in assay [4] it was 57.7%; in assay [5], 53.9%; in assay [6] it was 46%. Besides, the growth is 63.5% in assay [7], 39.1% in [8], 87.9% in [9] and 48.6% in assay [10].

As for `CNCCOc1nc2c3cnccc3cc(-c3cc(OC)c(OC)c(OC)c3)c2c2ccncc12`, the growth in assay [1] is -49.1% (active); in assay [2], -42.5% (active); in assay [3], -4.74% (active); in [4] it was -39% (active); in [5] it was -46.8% (active); in assay [6] it was -20.8% (active). Besides, the growth in [7] was -62.7% (active); in assay [8], -8.59% (active); in assay [9], -96.7% (active); in assay [10], -61.2% (active).

Turning to `CCOC(=O)CCN(CC(C)C)C(=S)Nc1ccccc1`, the growth in assay [1] was 98.8%; in assay [2], 107%; in assay [3], 107%; in assay [4] it was 120%; in [5], 107%; in assay [6], 110%. The growth in assay [7] was 101%; in assay [8], 101%; in assay [9], 101%; in assay [10] it was 113%.

Take `NS(=O)(=O)c1ccc(CCN2C(=O)c3cc(Cl)c(Cl)cc3C2=O)cc1`: the growth in [1] was 105%; in assay [2], 106%; in [3], 97.8%; in [4], 102%; in assay [5] it was 109%; in assay [6], 104%. The growth in assay [7] was 86.5%; in assay [8] it was 105%; in assay [9] it was 96.7%; in assay [10], 115%.

As to `COc1ccc(/C=C/c2nc(Nc3ccc(S(=O)(=O)NC(C)=O)cc3)c3ccccc3n2)cc1`, the growth in assay [1] is 85.9%; in assay [2], 84%; in assay [3], 38.6%; in assay [4], 81.2%; in assay [5], 64.7%; in [6], 67.8%. Further, the growth is 76.3% in assay [7], 42% in assay [8], 83.6% in assay [9] and 49.7% in assay [10].

With `Cc1ccc(-c2nc3ccccn3c2/C=C2/C(=O)Nc3cc(Cl)ccc32)cc1`, the growth in assay [1] is 72.4%; in assay [2], 94.5%; in [3], 98%; in assay [4] it was 83.7%; in assay [5], 82.3%; in [6], 110%. Also, the growth in assay [7] was 68.7%; in assay [8], 90.6%; in assay [9], 92.7%; in [10] it was 84%.

On to `Cc1ccc(NC(=O)Cc2ccc(/C=C/C(=O)c3ncc[nH]3)cc2)cc1`, for which the growth was 41.6% in assay [1]; 89.7% in [2]; 63.9% in [3]; 43.4% in assay [4]; 7.31% (active) in [5]; 82% in [6]. The growth in assay [7] is 43.6%; in [8], 62.1%; in assay [9] it was 29.7%; in assay [10], 49.2%.

Take `CNCCn1c(=O)c2cc(OC)c(OC)cc2c2ccc3cc4c(cc3c21)OCO4`: the growth in assay [1] was -18.1% (active); in assay [2], -98.8% (active); in [3] it was -14.5% (active); in assay [4], 3.19% (active); in assay [5] it was -18.4% (active); in assay [6] it was -5.84% (active). Besides, the growth is -35.2% (active) in [7], -81.2% (active) in assay [8], -51% (active) in [9] and -61.6% (active) in assay [10].

Take `CC(Sc1nc2sc3c(c2c(=O)n1-c1ccc(Cl)cc1)CCCC3)C(=O)Nc1nc(-c2ccc(Br)cc2)cs1` (stereo not given): the growth in [1] was 95.3%; in [2], 94.3%; in [3] it was 95.8%; in assay [4], 91.5%; in assay [5], 104%; in [6], 110%. Further, the growth in [7] was 82.1%; in assay [8], 100%; in [9], 92.6%; in [10], 110%.
